# According to PubChem BioAssay (NCATS):
# A number with no mark means an inactive call. Inconclusive results are not listed. A call without a number means that no potency is given here. Calls of active or inactive are those of the source. Unless noted, calls follow the shape of the dose curve; as a rule, active = well fitted curve in the direction sought with a large enough effect; inconclusive = small, poorly fitted or top-dose-only effect, or another doubt; inactive = no such curve, though single readings can be large; an effect the other way counts as inactive or inconclusive.
# Columns and labels:
# [1] = test system: UISO; assay: qHTS assay to identify novel small-molecules to repurpose for Merkel cell carcinoma treatment (AID 1296009); details: MCC and control cell lines, CellTiter-Glo viability, 72 h; series mostly up to 46 µM; also: nearly all actives have a fitted effect of over 60% in size; also: potency is read from the fitted curve at half-maximal effect
# Summary of the method: (§1)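 CellTiter-Glo luminescence after 72 hr compound exposure at 37 degree celsius gave cell viability. Libraries NPC and MIPE were run as 8- and 11-point dose responses; RLUs normalized to DMSO (negative) and no-cell (cytotoxicity) controls.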
# [2] = test system: WaGa; assay: as above; details: MCC and control cell lines, CellTiter-Glo viability, 72 h; series mostly up to 46 µM
# Summary of the method: as §1
# [3] = test system: C33A; assay: Primary qHTS to identify gynecologic anti-cancer compounds using libraries of approved drugs and bioactive compounds (AID 1345084); details: Gynecologic cancer cell panel viability, ATPlite luminescence, 48 h; series mostly up to 57.5 µM; also: nearly all actives have a fitted effect of over 55% in size
# Summary of the method: (§2)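 Five-point cytotoxicity, 48 h drug exposure at 37 C, 5% CO2, on cells seeded 16 h beforehand. ATP content read by ATPlite luminescence.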
# [4] = test system: CASKI; assay: as above; details: Gynecologic cancer cell panel viability, ATPlite luminescence, 48 h; series mostly up to 57.5 µM
# Summary of the method: as §2
# [5] = test system: Es-2; assay: as above; details: Gynecologic cancer cell panel viability, ATPlite luminescence, 48 h; series mostly up to 57.5 µM
# Summary of the method: as §2
# [6] = test system: HeLa; assay: as above; details: Gynecologic cancer cell panel viability, ATPlite luminescence, 48 h; series mostly up to 57.5 µM
# Summary of the method: as §2
# [7] = test system: Hek293T; assay: as above; details: Gynecologic cancer cell panel viability, ATPlite luminescence, 48 h, control line for the selectivity index; series mostly up to 57.5 µM
# Summary of the method: as §2
# [8] = test system: JEG-3; assay: as above; details: Gynecologic cancer cell panel viability, ATPlite luminescence, 48 h; series mostly up to 57.5 µM
# Summary of the method: as §2
# [9] = test system: OV90; assay: as above; details: Gynecologic cancer cell panel viability, ATPlite luminescence, 48 h; series mostly up to 57.5 µM
# Summary of the method: as §2
# [10] = test system: PA-1; assay: as above; details: Gynecologic cancer cell panel viability, ATPlite luminescence, 48 h; series mostly up to 57.5 µM
# Summary of the method: as §2
# [11] = test system: SKOV3; assay: as above; details: Gynecologic cancer cell panel viability, ATPlite luminescence, 48 h; series mostly up to 57.5 µM
# Summary of the method: as §2
# [12] = test system: Tov-21-G; assay: as above; details: Gynecologic cancer cell panel viability, ATPlite luminescence, 48 h; series mostly up to 57.5 µM
# Summary of the method: as §2
# [13] = test system: Tov112D; assay: as above; details: Gynecologic cancer cell panel viability, ATPlite luminescence, 48 h; series mostly up to 57.5 µM
# Summary of the method: as §2
# [14] = Drug repurposing screens with cells derived from glioblastoma tumor samples (AID 1345199); details: GBM patient neurospheres viability, ATP luminescence, 48 h; also: nearly all actives have a fitted effect of over 40% in size; also: potency is read from the fitted curve at half-maximal effect
# Summary of the method: (§3)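 Primary testing used CD133+ neurospheres from four GBM patients, seven concentrations, 48 h exposure and ATP-based viability; confirmation added three slower-growing patient lines.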
# [15] = test system: CAOV3; assay: Primary qHTS to identify gynecologic anti-cancer compounds using libraries of approved drugs and bioactive compounds (AID 1345084); details: Gynecologic cancer cell panel viability, ATPlite luminescence, 48 h; series mostly up to 57.5 µM; also: nearly all actives have a fitted effect of over 55% in size
# Summary of the method: as §2
# [16] = test system: astro; assay: Drug repurposing screens with cells derived from glioblastoma tumor samples (AID 1345199); details: viability, ATP luminescence, 48 h; series mostly up to 45.9 µM; also: nearly all actives have a fitted effect of over 40% in size; also: potency is read from the fitted curve at half-maximal effect
# Summary of the method: as §3
# [17] = qHTS assay for small molecule activators of the human pregnane X receptor (PXR) signaling pathway (AID 720659; call rule not given here)
# [18] = target: Nuclear receptor subfamily 1 group I member 2 (Rattus norvegicus) (UniProt Q9R1A7); assay: qHTS assay for small molecule activators of the rat pregnane X receptor (rPXR) signaling pathway (AID 651751; call rule not given here); details: rPXR reporter cells, luciferase (One-Glo), 24 h
# Nuclear receptor subfamily 1 group I member 2 (Rattus norvegicus), sequence (Q9R1A7 whole entry, looked up): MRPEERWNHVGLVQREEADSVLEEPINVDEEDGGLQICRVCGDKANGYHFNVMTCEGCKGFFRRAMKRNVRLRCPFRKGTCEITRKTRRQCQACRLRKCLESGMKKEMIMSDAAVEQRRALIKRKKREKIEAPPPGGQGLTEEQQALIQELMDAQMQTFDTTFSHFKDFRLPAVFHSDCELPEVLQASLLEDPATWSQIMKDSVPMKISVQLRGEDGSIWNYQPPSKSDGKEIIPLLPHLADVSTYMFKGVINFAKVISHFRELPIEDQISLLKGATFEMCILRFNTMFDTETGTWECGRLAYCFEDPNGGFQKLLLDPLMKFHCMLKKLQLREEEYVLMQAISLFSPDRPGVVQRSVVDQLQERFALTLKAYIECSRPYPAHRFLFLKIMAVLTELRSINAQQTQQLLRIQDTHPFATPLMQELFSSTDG
# [19] = at 45.9 µM (top of the series), tumour line B
# [20] = at 45.9 µM (top of the series), tumour line D
# [21] = at 46 µM (top of the series), tumour line A
# [22] = at 91.6 µM (top of the series), tumour line B
# [23] = at 91.6 µM (top of the series), tumour line D
structure (smiles),measurement,setting,value
C[C@]12CC[C@@H]3c4ccc(OC(=O)N(CCCl)CCCl)cc4CC[C@H]3[C@@H]1CC[C@@H]2OP(=O)(O)O,Potency,[1],inactive
same,Potency,[2],inactive
same,Potency,[3],inactive
same,outcome,[4],inactive
same,Potency,[5],inactive
same,Potency,[6],inactive
same,outcome,[7],inactive
same,outcome,[8],inactive
same,Potency,[9],inactive
same,Potency,[10],inactive
same,outcome,[11],inactive
same,Potency,[12],inactive
same,Potency,[13],inactive
same,"activity, negative = cell killing",[14]; [19],-5.05%
same,"activity, negative = cell killing",[14]; [20],-6.53%
CC(C)N(CCC(C(N)=O)(c1ccccc1)c1ccccn1)C(C)C (configuration not stated),Potency,[1],inactive
same,Potency,[2],inactive
same,Potency,[3],inactive
same,outcome,[15],inactive
same,outcome,[4],inactive
same,Potency,[5],inactive
same,Potency,[6],inactive
same,outcome,[7],inactive
same,outcome,[8],inactive
same,Potency,[9],inactive
same,Potency,[10],inactive
same,outcome,[11],inactive
same,Potency,[12],inactive
same,Potency,[13],inactive
same,"activity, negative = cell killing",[14]; [19],-20.9%
same,"activity, negative = cell killing",[14]; [20],4.58%
same,Potency,[16],inactive
O=C1c2ccccc2C(=O)C1C(=O)C(c1ccccc1)c1ccccc1,Potency,[1],inactive
same,Potency,[2],23.7 µM (active)
same,Potency,[3],inactive
same,outcome,[15],inactive
same,outcome,[4],inactive
same,Potency,[5],inactive
same,Potency,[6],inactive
same,outcome,[7],inactive
same,outcome,[8],inactive
same,Potency,[9],inactive
same,Potency,[10],inactive
same,outcome,[11],inactive
same,Potency,[12],inactive
same,Potency,[13],inactive
same,"activity, negative = cell killing",[14]; [19],-21.4%
same,"activity, negative = cell killing",[14]; [20],-28.8%
same,"activity, negative = cell killing",[14]; [21],-53.7%
same,"activity, negative = cell killing","[14]; at 46.1 µM (top of the series), tumour line C",-30.6%
same,outcome,[17],inactive
NC1=NC(=O)C(c2ccccc2)O1 (configuration not stated),Potency,[1],inactive
same,Potency,[2],inactive
same,Potency,[3],inactive
same,outcome,[15],inactive
same,outcome,[4],inactive
same,Potency,[5],inactive
same,Potency,[6],inactive
same,outcome,[7],inactive
same,outcome,[8],inactive
same,Potency,[9],inactive
same,Potency,[10],inactive
same,outcome,[11],inactive
same,Potency,[12],inactive
same,Potency,[13],inactive
same,"activity, negative = cell killing",[14]; [19],-0.343%
same,"activity, negative = cell killing",[14]; [20],-7.44%
same,"activity, negative = cell killing",[14]; [21],-19.1%
same,Potency,[16],inactive
CC(Cc1ccccc1)N(C)Cc1ccco1 (configuration not stated),Potency,[1],inactive
same,Potency,[2],inactive
same,Potency,[3],inactive
same,outcome,[4],inactive
same,Potency,[5],inactive
same,Potency,[6],inactive
same,outcome,[7],inactive
same,outcome,[8],inactive
same,Potency,[9],inactive
same,Potency,[10],inactive
same,outcome,[11],inactive
same,Potency,[12],inactive
same,Potency,[13],inactive
CN1CC[C@]23c4c5ccc(O)c4O[C@H]2[C@@H](O)CC[C@H]3[C@H]1C5,Potency,[1],inactive
same,Potency,[2],inactive
same,Potency,[3],inactive
same,outcome,[15],inactive
same,outcome,[4],inactive
same,Potency,[5],inactive
same,Potency,[6],inactive
same,outcome,[7],inactive
same,outcome,[8],inactive
same,Potency,[9],inactive
same,Potency,[10],inactive
same,outcome,[11],inactive
same,Potency,[12],inactive
same,Potency,[13],inactive
same,"activity, negative = cell killing","[14]; at 91.6 µM (top of the series), tumour line A",-29.5%
same,"activity, negative = cell killing",[14]; [22],-3.58%
same,"activity, negative = cell killing",[14]; [23],-23.6%
same,Potency,[16],inactive
NC(=O)CS(=O)C(c1ccccc1)c1ccccc1 (configuration not stated),Potency,[1],inactive
same,Potency,[2],inactive
same,Potency,[3],inactive
same,outcome,[15],inactive
same,outcome,[4],inactive
same,Potency,[5],inactive
same,Potency,[6],inactive
same,outcome,[7],inactive
same,outcome,[8],inactive
same,Potency,[10],inactive
same,outcome,[11],inactive
same,Potency,[12],inactive
same,Potency,[13],inactive
same,"activity, negative = cell killing",[14]; [19],-12.2%
same,"activity, negative = cell killing",[14]; [20],-18.4%
same,"activity, negative = cell killing",[14]; [21],-9.02%
same,Potency,[16],inactive
C[C@@H]1CC2=CC(=O)CC[C@@H]2[C@H]2CC[C@@]3(C)[C@@H](CC[C@]3(C)O)[C@@H]21,Potency,[1],inactive
same,Potency,[2],inactive
same,Potency,[3],inactive
same,outcome,[15],inactive
same,outcome,[4],inactive
same,Potency,[5],inactive
same,Potency,[6],inactive
same,outcome,[7],inactive
same,outcome,[8],inactive
same,Potency,[10],inactive
same,outcome,[11],inactive
same,Potency,[12],inactive
same,Potency,[13],inactive
[N-]=[N+]=CC(=O)OC[C@H](N)C(=O)O,Potency,[1],inactive
same,Potency,[2],inactive
same,Potency,[3],inactive
same,outcome,[15],inactive
same,outcome,[4],inactive
same,Potency,[5],inactive
same,Potency,[6],inactive
same,outcome,[7],inactive
same,outcome,[8],inactive
same,Potency,[9],inactive
same,Potency,[10],inactive
same,outcome,[11],inactive
same,Potency,[12],inactive
same,Potency,[13],inactive
same,"activity, negative = cell killing",[14]; [19],-23.8%
same,"activity, negative = cell killing",[14]; [20],-9.43%
same,"activity, negative = cell killing",[14]; [21],-24.5%
same,max response,[18],-5.51%
same,outcome,[17],inactive
COc1c2c(cc3c1OCO3)CCN(C)C2,Potency,[1],inactive
same,Potency,[2],inactive
same,Potency,[3],inactive
same,outcome,[15],inactive
same,outcome,[4],inactive
same,Potency,[5],inactive
same,Potency,[6],inactive
same,outcome,[7],inactive
same,outcome,[8],inactive
same,Potency,[9],inactive
same,Potency,[10],inactive
same,outcome,[11],inactive
same,Potency,[12],inactive
same,Potency,[13],inactive
same,"activity, negative = cell killing","[14]; at 21.2 µM (top of the series), tumour line B",-1.01%
same,"activity, negative = cell killing","[14]; at 21.2 µM (top of the series), tumour line D",-13.1%
C=CCC1([C@H](C)CCC)C(=O)NC(=O)NC1=O,Potency,[1],inactive
same,Potency,[2],inactive
same,Potency,[3],inactive
same,outcome,[15],inactive
same,outcome,[4],inactive
same,Potency,[5],inactive
same,Potency,[6],inactive
same,outcome,[7],inactive
same,outcome,[8],inactive
same,Potency,[9],inactive
same,Potency,[10],inactive
same,outcome,[11],inactive
same,Potency,[12],inactive
same,Potency,[13],inactive
same,"activity, negative = cell killing",[14]; [22],-8.55%
same,"activity, negative = cell killing",[14]; [23],-0.262%
same,Potency,[16],inactive
c1ccc(CN2CCNCC2)cc1,Potency,[1],inactive
same,Potency,[2],inactive
same,Potency,[3],inactive
same,outcome,[15],inactive
same,outcome,[4],inactive
same,Potency,[5],inactive
same,Potency,[6],inactive
same,outcome,[7],inactive
same,outcome,[8],inactive
same,Potency,[9],inactive
same,Potency,[10],inactive
same,outcome,[11],inactive
same,Potency,[12],inactive
same,Potency,[13],inactive
same,"activity, negative = cell killing","[14]; at 194 µM (top of the series), tumour line B",7.52%
same,"activity, negative = cell killing","[14]; at 194 µM (top of the series), tumour line D",-7.34%
same,Potency,[14]; tumour line A,126 µM (active)
same,Potency,[16],inactive
CCN(CCO)CCn1c(Cc2ccccc2)nc2c1c(=O)n(C)c(=O)n2C,Potency,[1],inactive
same,Potency,[2],inactive
same,Potency,[3],inactive
same,outcome,[15],inactive
same,outcome,[4],inactive
same,Potency,[5],inactive
same,Potency,[6],inactive
same,outcome,[7],inactive
same,outcome,[8],inactive
same,Potency,[10],inactive
same,Potency,[12],inactive
same,Potency,[13],inactive
same,"activity, negative = cell killing",[14]; [19],-6.5%
same,"activity, negative = cell killing",[14]; [20],-3.15%
same,Potency,[16],inactive
CCN[C@H](C)Cc1cccc(C(F)(F)F)c1,Potency,[1],inactive
same,Potency,[2],inactive
same,Potency,[3],inactive
same,outcome,[15],inactive
same,outcome,[4],inactive
same,Potency,[5],inactive
same,Potency,[6],inactive
same,outcome,[7],inactive
same,outcome,[8],inactive
same,Potency,[9],inactive
same,Potency,[10],inactive
same,outcome,[11],inactive
same,Potency,[12],inactive
same,Potency,[13],inactive
same,"activity, negative = cell killing",[14]; [22],-5.97%
same,"activity, negative = cell killing",[14]; [23],-5.78%
same,Potency,[16],inactive
